Inconclusive results are not listed. Values without a mark were called inactive. Calls follow the shape of the dose curve; as a rule, active = well fitted cell-killing curve with a large enough effect; inconclusive = small, poorly fitted or top-dose-only effect; inactive = flat fitted curve, though single readings scatter.
Experiment: Cell Viability - LYMP2-009 (AID 968);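 also: cells exposed to compound for 24 h at 37 °C; 0% = DMSO alone and the full-kill end = tetraoctylammonium bromide at 92 µM; nearly all actives have a fitted effect of over 55% in size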
Settings: LYMP2-009 lymphoblastoid cell viability; series mostly up to 92.2 µM; activity change, negative = viability loss: at the top concentration
Excerpt: NIH Chemical Genomics Center [NCGC]
NIH Molecular Libraries Screening Centers Network [MLSCN]
National Institutes of Environmental Health Sciences [NIEHS]
National Toxicology Program [NTP]
We have developed a 1536-well cell-based assay for quantitative high throughput screening (qHTS) against a number of cell lines to determine in vitro cytotoxicity of small molecules. This particular assay uses a human lymphoblastoid cell line (LYMP2-009) purchased from Coriell Institute for Medical Research.
NCGC Assay Protocol Summary:
The CellTiter-Glo luminescent cell viability assay (Promega) is a homogeneous method to measure the number of viable cells in culture. The end point readout of this assay is based on quantitation of intracellular ATP, an indicator of metabolic activity, using the luciferase reaction. Luciferase catalyzes the oxidation of beetle Luciferin to oxyluciferin and light in the presence of ATP. The luminescent signal is proportional to amount of ATP present.
Using the CellTiter-Glo luminescent cell viability assay, the amount of cellular ATP was measured in the lymphoblastoid cell line with complete culture medium following compound treatment for 24 hours. The assay was performed in opaque white Kalypsys 1536-well plates. In the screen, tetraoctylammonium bromide was used as positive control. Library compounds were measured for their ability to cause acute toxicity in the cell line, as reflected by a decrease in intracellular ATP levels, in a concentration-dependent manner. […] AC50 values were determined from concentration-response data modeled with the standard Hill equation.
qHTS protocol for CellTiter Glo lymphoblastoid cellular assay
[Step] [Parameter] [Value] [Description]
1. Reagent; 5 uL; 2500 lymphoblastoid cells/well
2. Time; 5 hr; 37 C incubation
4. Controls; 23 nL; Tetraoctylammonium bromide 6.4pM to 92 uM
5. Time; 24 hr; 37 C incubation
6. Reagent; 5 uL; CellTiter Glo reagent
7. Time; 30 min; Room Temperature
8. Detection; Luminescence; Viewlux plate reader
Keywords: cell viability, cytotoxicity, lymphoblastoid cell line, luminescence, NTPHTS, NTPHTS_NCGC, NIEHS, DSSTox, MLSMR, MLSCN, NIH Roadmap, qHTS, NCGC

| Compound | activity change, negative = viability loss [%] |
| --- | --- |
| CC(C)COC(=O)c1ccccc1C(=O)OCC(C)C | -6.79 |
| Oc1ccccc1Cl | -4.69 |
| O=Cc1ccccc1 | -10.2 |
| c1ccc2c(c1)-c1cccc3cccc-2c13 | 1.83 |
| CCOC(=O)c1ccccc1N | -8.15 |
| COC1=CC(=O)OC(CCc2ccc3c(c2)OCO3)C1 (configuration not stated) | -25.4 |
| CC(=O)/C=C/c1ccccc1 | -8.38 |
| Cc1ccccc1O | -8.99 |
| COC(=O)c1ccccc1C(=O)OC | 1.8 |
| Oc1c(Cl)c(Cl)c(Cl)c(Cl)c1Cl | -20 |
| CCOc1cc(C=O)ccc1O | -3.47 |
| c1ccc(Nc2ccc3ccccc3c2)cc1 | -8.82 |
